Only some compounds are listed: those with a hit (about 11% of all), similar ones and a draw of the others.
PNC assembly inh: blocks assembly of the perinucleolar compartment | PC3M PTB-GFP, PNC prevalence imaging, 16 h; hits give low values | activity change (PNC), negative = inhibition, % at 10 µM | hit rate 3.1% among 140,000 | AID 2417;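 active = readout at or below -70, meaning at least 70% loss of cells showing the perinucleolar compartment, a nuclear body marking cancer cells; inconclusive = readout between -30 and a set limit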
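Read-out is percentage of cells bearing a perinucleolar compartment, from automated 20x imaging of fixed, Hoechst-stained PC3M PTB-GFP cells. Cells were seeded 4 h, then exposed 16 h to compound (23 nl of library stock) in duplicate plates.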
ALDH1A1 inh: blocks purified human ALDH1A1 activity. P00352. Purified ALDH1A1, NADH fluorescence, propionaldehyde substrate. Potency, µM (titrated, usually from 75.3 µM), usual class: inhibitors. hit rate 7.3% among 220,000; active = well fitted inhibition curve with a large enough effect, not every such curve was filed as active; inconclusive = small, poorly fitted or top-dose-only effect, or another doubt; inactive = no such curve, though single readings can be large or run the other way
Target sequence (P00352 whole entry, looked up): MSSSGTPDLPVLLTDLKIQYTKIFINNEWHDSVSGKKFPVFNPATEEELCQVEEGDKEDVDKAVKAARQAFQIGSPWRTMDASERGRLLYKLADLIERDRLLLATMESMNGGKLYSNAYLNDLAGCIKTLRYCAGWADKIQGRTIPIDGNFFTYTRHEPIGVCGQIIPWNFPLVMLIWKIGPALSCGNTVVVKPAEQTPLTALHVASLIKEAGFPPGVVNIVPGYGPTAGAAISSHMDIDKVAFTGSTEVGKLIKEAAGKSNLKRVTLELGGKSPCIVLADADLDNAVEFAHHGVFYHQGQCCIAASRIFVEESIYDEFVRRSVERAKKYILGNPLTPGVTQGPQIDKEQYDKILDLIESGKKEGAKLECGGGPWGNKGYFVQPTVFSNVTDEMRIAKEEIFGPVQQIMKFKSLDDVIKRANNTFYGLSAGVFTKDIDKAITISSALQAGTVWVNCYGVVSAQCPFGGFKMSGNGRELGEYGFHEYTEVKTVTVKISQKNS
HttQ103 aggreg: inhibitors of mutant huntingtin aggregate formation in PC12 cells; PC12 HttQ103-GFP aggregates, Acumen cytometry, 40 h; Potency, µM (titrated, usually from 46.1 µM), hits mostly inhibitors; hit rate 1.1% among 220,000; note: nearly all actives have a fitted effect of over 60% in size
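PC12 cells with ecdysone-inducible HTT exon1 Q103-GFP, induced by 100 nM tebufenozide, given compounds in a concentration series. GFP aggregates (1–25 um, 6 SD above background) counted in lysates by laser-scanning cytometry, 488 nm excitation.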
CBFb RUNX1 block: CBF-beta/RUNX1 interaction disruption. 230,000 tested, under 10 active. Potency, µM (titrated, usually from 59.8 µM), actives largely listed as inhibitors. Q01196+Q13951. AlphaScreen CBFb-His/RUNX1-biotin binding, biochemical
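AlphaScreen binding: CBFb-His and RUNX1-biotin (30 nM each) preincubated 20 min, compound added for 15 min, then nickel and streptavidin beads for 90 min, all at room temperature. Disruption of the interaction by any mechanism counts as activity.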
HPGD block: blocks human HPGD enzyme activity | P15428 | purified HPGD, NADH fluorescence kinetic, PGE2 substrate | Potency, µM, most hits filed as inhibitors | hit rate 4.3% among 150,000; active = well fitted inhibition curve with a large enough effect, not every such curve was filed as active; inconclusive = small, poorly fitted or top-dose-only effect, or another doubt; inactive = no such curve, though single readings can be large or run the other way
Target sequence (P15428 whole entry, looked up): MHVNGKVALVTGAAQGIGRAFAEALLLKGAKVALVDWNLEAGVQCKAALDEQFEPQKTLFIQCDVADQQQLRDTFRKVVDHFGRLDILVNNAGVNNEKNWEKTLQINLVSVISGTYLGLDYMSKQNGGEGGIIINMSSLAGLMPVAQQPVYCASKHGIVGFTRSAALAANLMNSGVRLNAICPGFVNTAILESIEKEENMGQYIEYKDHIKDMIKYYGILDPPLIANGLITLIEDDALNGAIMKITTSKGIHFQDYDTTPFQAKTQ
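NADH formation kinetics: reaction with 30 uM PGE2 and 1 mM NAD+ (final), 20 nM enzyme, Tris-HCl pH 8 with Tween 20, after 15 min compound preincubation at room temperature. Fluorescence change, last versus first of five reads.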
HTT cytoprotect: protects HTT-Q103 PC12 cells, measured by ATP; Potency, µM (titrated, usually from 56.4 µM), usual class: activators; hit rate 0.14% among 230,000; AID 1471; PC12 HTT-Q103 induced, cytoprotection, ATP luminescence, 40 h; note: nearly all actives have a fitted effect of over 45% in size
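ATP quantification (ATPlite) reports survival of PC12 cells in which tebufenozide, 100 nM final, switches on Htt exon 1 with 103 glutamines linked to GFP; compounds are titrated.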
Hits are given with their value; – = inactive; ? = inconclusive; · = no result given; ! = not active in a repeat; [ ] = another dose, or the depositor's remark. Unless noted, calls come from the whole dose curve; as a rule, active = well fitted curve in the direction sought with a large enough effect; inconclusive = small, poorly fitted or top-dose-only effect, or another doubt; inactive = no such curve, though single readings can be large; an effect the other way counts as inactive or inconclusive.

SMILES | PNC assembly inh | ALDH1A1 inh | HttQ103 aggreg | CBFb RUNX1 block | HPGD block | HTT cytoprotect
N=C(N)C(N=Nc1ccccc1)C(=N)N (stereo not drawn) | · | –[13.5 µM] | · | · | – | –[10 µM]
O=C1c2ccsc2SCCN1Cc1ccc(Cl)cc1Cl | ? | ? | – | – | – | –
COc1cc(CNc2ccc(C)c(C)c2)cc(OC)c1OC | – | 8.9µM | ? | – | – | –
COc1ccc(C2/C=C\CN(C(=O)c3ccc(C)cc3)C(C)C(=O)N2Cc2ccc(F)cc2)cc1 (stereo not drawn) | · | · | · | – | · | ·
CCOc1ccccc1-n1nnnc1SCc1nc2ccccc2s1 | – | 10µM | – | – | – | –
CCOC(=O)CSc1nc(N)c2c3c(sc2n1)CCCC3 | – | – | – | – | – | –
CC(NC(=O)/C=C/c1ccco1)c1nc2ccccc2n1Cc1cccc(Cl)c1 (stereo not drawn) | – | 14µM | – | – | – | –[10 µM]
CC(O)CN(C)C (stereo not drawn) | · | · | – | · | · | ?
N=c1n(CC(=O)c2ccc([N+](=O)[O-])cc2)c2ccccc2n1Cc1ccccc1 | – | – | ? | – | – | –[10 µM]
O=S(=O)(NCCOC12CC3CC(CC(C3)C1)C2)c1cccc2nsnc12 | – | ? | – | – | – | –
Cc1nn(-c2ccc(S(=O)(=O)O)cc2)c(O)c1N=Nc1ccc(-c2ccc(N=Nc3ccc4c(S(=O)(=O)O)cc(S(=O)(=O)O)c(N)c4c3O)c(O)c2)cc1O.[Cu].[Cu] | · | ? | · | · | 0.79µM | –[10 µM]
CCc1nc(N)c(C#N)c(-c2cccc3ccccc23)c1C | -100.0 | – | – | – | – | –[10 µM]
COc1ccc(-n2nc(C(=O)NCC(=O)NCc3ccccc3OC)c3ccccc3c2=O)c(OC)c1 | · | – | – | – | · | –
COC(=O)N1CCC[C@@]2(CCN(Cc3cc(C(F)(F)F)cc(C(F)(F)F)c3)C2)C1 | · | – | · | · | – | –
Cc1ccc2cc(C3CC(c4ccco4)=NN3S(C)(=O)=O)c(Cl)nc2c1 (stereo not drawn) | · | 17.8µM | –[9.22 µM] | – | · | –[10 µM]
COc1ccc(NC(=S)NCc2ccc(S(N)(=O)=O)cc2)cc1OC | · | – | – | – | · | –
O=S1(=O)N=C(Nc2nncs2)c2ccccc21 | – | ? | – | – | 28µM | –
CCOC(=O)c1c(NC(=O)CSc2nc3cc(Cl)ccc3c(=O)n2Cc2ccco2)sc(C(=O)N(C)C)c1C | – | – | 7.1µM | – | · | –[10 µM]
COCC(=O)Nc1c(I)c(C(=O)NC[C@@H](O)CO)c(I)c(C(=O)N(C)C[C@@H](O)CO)c1I | · | – | – | – | – | –
O=C(OC(c1ccc(NS(=O)(=O)c2ccccc2)cc1)(C(F)(F)F)C(F)(F)F)c1ccccc1 | – | – | – | – | – | –[10 µM]
C=CCN1C(=O)/C(=C\c2cccs2)C(C(=O)OC)=C1C | – | – | – | – | – | –
CCOC(=O)c1cc(CC)sc1/N=C/C1=C(O)CC(C)(C)CC1=O | – | 11µM | – | – | – | ·
O=C(O)c1cccc2c1C(=O)c1ccccc1C2=O | · | ? | – | – | · | –
CCc1ccc(S(=O)(=O)Nc2ccc(O)c3c(=O)cc(-c4ccccc4Cl)oc23)cc1 | · | · | –[9.22 µM] | – | · | –[10 µM]
c1ccc2c(c1)[nH]c1c3ccccc3sc21 | · | – | –[9.22 µM] | – | · | –[10 µM]
SMILES | PNC assembly inh | ALDH1A1 inh | HttQ103 aggreg | CBFb RUNX1 block | HPGD block | HTT cytoprotect
C/C(=N\N=C(N)N)c1cccc(Cl)c1 | · | – | 5µM | – | · | –
O=C(O)c1cccc(CN2C(=O)SC(Nc3ccccc3)C2=O)c1 (stereo not drawn) | – | 7.08µM | – | – | – | –[0.074 µM]
Cn1c(-c2ccccc2)cnc1SCC(=O)N1CCCc2ccccc21 | ? | 10µM | – | – | – | –[10 µM]
N#Cc1c(Cl)nsc1NN | · | 22µM | ? | – | · | –
O=C(CSc1nc2ccccc2c(=O)n1CCC(=O)N1CCCCC1)NCc1ccccc1 | ? | 8.9µM | – | – | – | ?
CCOC(=O)N1CCN(C(=O)CSCc2nc(-c3ccccc3F)oc2C)CC1 | – | 22µM | – | – | – | –
COc1ccccc1/C=C/C=N/N1CCN(Cc2ccc(Cl)cc2)CC1 | – | 17.8µM | – | · | – | –
Cc1ccc(S(=O)(=O)Nc2ccc(S(=O)(=O)N3CCCC3)cc2)cc1 | ? | 0.56µM | – | – | – | –
COCC1=C2c3ccccc3[C@H](C[N+](=O)[O-])C(C(=O)OC)(C(=O)OC)CC2C2C(=O)N(c3ccccc3)C(=O)C2C1 (stereo partly drawn) | · | – | · | – | – | –
Cc1ccc(OCCCCn2ccnc2)c([N+](=O)[O-])c1 | · | 1.6µM | –[9.22 µM] | – | · | –[10 µM]
CCOC(=O)c1cnn(-c2ncnc3sc4c(c23)CCC4)c1N | – | – | –[9.22 µM] | – | 7.9µM | –
C[C@H](NCc1ccccc1)c1ccccc1 | · | · | · | – | · | ·
Cc1ccc2nc(-c3cccnc3)cc(C(=O)N3CCN(c4ccc([N+](=O)[O-])cc4)CC3)c2c1 | · | 8.9µM | – | – | · | –[10 µM]
CCOC(=O)c1sc(=S)n(-c2ccc3c(c2)OCO3)c1N | – | 10µM | – | – | 7.94µM | –[0.074 µM]
CCN(CC)S(=O)(=O)c1ccc(N2CCCCC2)c(NC(=O)c2ccncc2)c1 | · | 11µM | –[9.22 µM] | – | · | –[10 µM]
CCCC1O[C@@H]2C[C@H]3[C@@H]4CCC5=CC(=O)C=C[C@]5(C)C4[C@@H](O)C[C@]3(C)[C@]2(C(=O)CO)O1 (stereo partly drawn) | · | – | · | – | – | ·
C/C(=N\NC(=O)Cc1cccn1C)c1ccc2ccccc2c1 | – | ? | ? | – | – | –[10 µM]
OCCCNc1nc(-c2ccc(Cl)cc2)nnc1-c1ccc(Br)cc1 | – | – | – | – | – | ·
CCCCCCCCCCCCC/C=C/[C@@H](O)[C@@H](N)CO | · | – | · | ? | – | –
CC[N+](CC)(CCO)CCCN1C(=O)C2CC=C(Cl)CC2C1=O (stereo not drawn) | -81 | – | – | – | – | –
CC(C)(C)c1ccc(S(=O)(=O)/C=C\C#N)cc1 | · | 0.0562µM | · | – | 2.82µM | –
Cc1ccc(-n2ncc3c(NCC4CCCO4)ncnc32)c(C)c1 (stereo not drawn) | – | – | – | – | 2.24µM | –
CC(C)Cc1nc2ccccc2n1CCc1ccccc1 | ? | – | – | – | – | ·
S=c1[nH]nc(-c2ccc3ccccc3n2)n1-c1cc(Cl)cc(Cl)c1 | – | ? | ? | – | ? | –[10 µM]
COc1ccc(C)cc1NC(=O)c1ccccc1NS(=O)(=O)c1ccc(Cl)s1 | · | – | 4.5µM | – | · | –
SMILES | PNC assembly inh | ALDH1A1 inh | HttQ103 aggreg | CBFb RUNX1 block | HPGD block | HTT cytoprotect
O=C(NCc1ccco1)c1cnccn1 | ? | 28µM | – | – | – | –
O=C(Oc1ccnc2cc(Cl)ccc12)N1CCCCCC1 | ? | 5µM | – | – | 32µM | –
O=C(CSc1ncn(-c2ccccc2)n1)Nc1ccc2c(c1)OCCO2 | -86 | ? | – | – | – | –
O=C(Nc1cccc(F)c1)c1cc(S(=O)(=O)N2CCOCC2)cs1 | · | – | –[9.22 µM] | – | · | –[10 µM]
CCOc1ccc(N2C(=O)CC(N)C2=O)cc1 (stereo not drawn) | ? | 1.1µM | ? | – | 40µM | –[10 µM]
Cc1ccc(NC(=O)NNC(=O)c2ccccc2)cc1 | · | – | · | – | · | ·
